Reference: article PMC5540273 (PLoS ONE, 2017)

Tests used:
Conditions in all cases: concentration: 1 μM, replicates: in singlicate; n = 1
DYRK1B = test system: DYRK1B
DYRK2 = test system: DYRK2
EGFR = test system: EGFR
EIF2AK1 = test system: EIF2AK1
EPHA1 = test system: EPHA1
EPHA2 = test system: EPHA2
EPHA3 = test system: EPHA3
EPHA4 = test system: EPHA4
EPHA5 = test system: EPHA5
EPHA6 = test system: EPHA6
EPHA7 = test system: EPHA7
EPHA8 = test system: EPHA8
EPHB1 = test system: EPHB1
EPHB2 = test system: EPHB2
EPHB3 = test system: EPHB3
EPHB4 = test system: EPHB4
EPHB6 = test system: EPHB6
ERBB2 = test system: ERBB2
ERBB3 = test system: ERBB3
ERBB4 = test system: ERBB4
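Further: KINOMEscan kinase panel screen.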

| SMILES | %Inh (DYRK1B) [%] | %Inh (DYRK2) [%] | %Inh (EGFR) [%] | %Inh (EIF2AK1) [%] | %Inh (EPHA1) [%] | %Inh (EPHA2) [%] | %Inh (EPHA3) [%] | %Inh (EPHA4) [%] | %Inh (EPHA5) [%] | %Inh (EPHA6) [%] | %Inh (EPHA7) [%] | %Inh (EPHA8) [%] | %Inh (EPHB1) [%] | %Inh (EPHB2) [%] | %Inh (EPHB3) [%] | %Inh (EPHB4) [%] | %Inh (EPHB6) [%] | %Inh (ERBB2) [%] | %Inh (ERBB3) [%] | %Inh (ERBB4) [%] |
| --- | --- | --- | --- | --- | --- | --- | --- | --- | --- | --- | --- | --- | --- | --- | --- | --- | --- | --- | --- | --- |
| CN(C)CCOc1ccc(-c2cc(-c3ccc(Cl)c(O)c3)c(-c3ccncc3)[nH]2)cc1.Cl.Cl [SB-684387] | 30 | 18 | 38 | 31 | 51 | 16 | 19 | 10 | 0 | 32 | 2 | 4 | 10 | 15 | 15 | 23 | 34 | 32 | 23 | 32 |
| CN(c1ccc(F)c(NC(=O)c2cccc(OC(C)(C)C#N)c2Cl)c1)c1ccc2nc(NC(=O)C3CC3)sc2n1 | 46 | 0 | 64 | 7 | 58 | 67 | 31 | 20 | 0 | 27 | 0 | 41 | 10 | 2 | 0 | 14 | 88 | 66 | 9 | 67 |
| O=C1NC(=O)C(c2ccccc2Cl)=C1Nc1cccc(Cl)c1 [SB-342409] | 0 | 23 | 0 | 27 | 8 | 7 | 0 | 25 | 0 | 17 | 15 | 19 | 8 | 12 | 13 | 15 | 0 | 0 | 0 | 9 |
| Cc1ccccc1CC(=O)N1CCc2cc(-c3cn(C)c4ncnc(N)c34)ccc21 [GSK2603346] | 4 | 4 | 22 | 90.1 | 13 | 5 | 0 | 0 | 0 | 10 | 0 | 5 | 8 | 0 | 0 | 0 | 53 | 8 | 0 | 32 |
| COc1cc(Nc2nccc(N3CCC(NS(=O)(=O)c4ccc(NC(C)=O)cc4)CC3)n2)cc(OC)c1OC [GSK1379825] | 8 | 10 | 11 | 7 | 54 | 46 | 0 | 28 | 0 | 37 | 0 | 11 | 6 | 30 | 55 | 38 | 96.8 | 18 | 38 | 20 |
| Cn1cc(-c2ccc3c(c2)CCN3C(=O)Cc2cc(F)cc(F)c2F)c2c(N)ncnc21 [GSK2634140] | 4 | 5 | 16 | 80 | 4 | 9 | 0 | 6 | 0 | 1 | 3 | 8 | 14 | 0 | 11 | 0 | 87 | 31 | 0 | 41 |
| O=C(Nc1n[nH]c2nc(-c3ccccc3O)ccc12)C1CC1 [SB-711880] | 56 | 14 | 27 | 0 | 0 | 4 | 30 | 0 | 5 | 0 | 58 | 37 | 0 | 0 | 0 | 0 | 53 | 0 | 0 | 0 |
| COc1cccc(-c2nc(-c3ccccc3)[nH]c2-c2ccncc2)c1 [SB-610250] | 20 | 2 | 12 | 5 | 18 | 0 | 0 | 17 | 0 | 9 | 9 | 25 | 16 | 0 | 24 | 0 | 22 | 31 | 20 | 0 |
| COc1cc(Nc2ccnc3cc(-c4ccncc4)ccc23)cc(OC)c1OC.Cl [GW494610] | 0 | 4 | 58 | 0 | 96.9 | 83 | 48 | 48 | 37 | 0 | 0 | 99.2 | 74 | 57 | 0 | 50 | 98 | 49 | 50 | 5 |
